“And” between values parts separate entries of the source, which are not always exact repeats. Equal entries are not always repeated. A number with no mark means an inactive call. Records with an inconclusive call do not appear. The source made the active and inactive calls. The call rests on the fitted dose curve; in most records, active means well fitted curve in the direction sought with a large enough effect; inconclusive means small, poorly fitted or top-dose-only effect, or another doubt; inactive means no such curve, though single readings can be large; an effect the other way counts as inactive or inconclusive.

Experiment [1] has as its target Glutathione peroxidase 1 (Homo sapiens) (UniProt P07203). The experiment can be described thus: Primary qHTS Assay for Inhibitors of Recombinant Selenoprotein Glutathione Peroxidase 1 (GPX1) (AID 1845191). Further: nearly all actives have a fitted effect of over 65% in size. On activity, negative = inhibition: on the % scale 0 is the no-effect control and ±100 the full control effect. The gist of the method:
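10 nM GPX1 + cpd, 30 min RT; start w/ 1 mM GSH, 0.5 mM cumene hydroperoxide, 0.5 mM NADPH, 100 nM GR, 0.01% BSA; buffer 50 mM Tris-HCl pH 7.5, 2 mM EDTA, 150 mM NaCl; Fl 340/450, 0 & 15 min.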

Experiment [2] has as its target Phospholipid hydroperoxide glutathione peroxidase GPX4 (Homo sapiens) (UniProt P36969). The experiment can be described thus: Primary qHTS Assay for Inhibitors of Recombinant Selenoprotein Glutathione Peroxidase 4 (GPX4) (AID 1845192). Further: nearly all actives have a fitted effect of over 65% in size. Further: potency means the concentration at half of the fitted maximal effect. On activity change, negative = inhibition: series mostly up to about 50 µM; on the % scale 0 is the no-effect control and ±100 the full control effect. The gist of the method:
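NADPH consumption, followed by fluorescence at 340/450 nm between 0 and 15 min, reports GPX4 activity via coupled glutathione reductase (100 nM). Enzyme 200 nM was pre-exposed to compound 30 min; 0.5 mM cumene hydroperoxide and 1 mM GSH served as substrates.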
In general terms: In qHTS, concentration-response curves come from the screen itself.

For experiment [3], the target named is Luciferin 4-monooxygenase (Photinus pyralis) (UniProt P08659). The experiment can be described thus: Primary firefly luciferase (FLuc) qHTS assay for identification of artifact compounds. (AID 1845220). Further: nearly all actives have a fitted effect of over 60% in size.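 On activity change, negative = inhibition: series mostly up to about 54 µM; plate controls were DMSO vehicle for no effect and no enzyme for full effect.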 A digest of the protocol: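 Compounds sat 15 min at room temperature with 10 uM luciferin and 10 uM ATP (pH 7.6 Tris acetate). Firefly luciferase (10 nM final) was then added, and luminescence was read 5 min later. Data normalized to no-enzyme and DMSO controls were Hill-fitted.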

Experiment [4] can be described thus: Primary fluorescence-based thiol-reactive (MSTI) qHTS assay for identification of artifact compounds. (AID 1845221). Further: nearly all actives have a fitted effect of over 65% in size. Further: potency means the concentration at half of the fitted maximal effect.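 On activity change, negative = thiol reactive: series mostly up to about 54 µM; thiol-reactive compounds lower the probe fluorescence signal.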 A digest of the protocol:
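Compounds were incubated 1 h at room temperature in the dark with the MSTI probe (4 uM) in PBS pH 7.4, 2% DMSO. Signals were normalized between Acetyl-MSTI and MSTI.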

Experiment [5] relates to Nanoluciferase (engineered Oplophorus gracilirostris luciferase). The experiment can be described thus: Primary Nanoluciferase (NLuc) qHTS assay for identification of artifact compounds. (AID 1845222). Further: potency means the concentration at half of the fitted maximal effect.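 On activity, negative = inhibition: series mostly up to about 54 µM; 0% = DMSO and -100% = no enzyme.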 The gist of the method: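 Luminescence from secreted NLuc (filtered, 1:55-diluted S16 cell medium) read 5 min after Nano-Glo substrate; compounds preincubated 15 min, RT. Hill fits of inhibition normalized to DMSO and no-enzyme.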

Experiment [6] in a line: Primary redox qHTS assay for identification of artifact compounds. (AID 1845223).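 Further: 0% = DMSO and 100% = reference compound.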 The gist of the method:
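Amplex Red (25 uM) and HRP (250 mU/mL) in HBSS, with compounds for 15 min, then 250 uM DTT for 30 min, room temperature, dark. Fluorescence 525/598 nm read; normalized to DMSO and 10 uM DA3003; Hill fit.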

Chain of Phospholipid hydroperoxide glutathione peroxidase GPX4 (Homo sapiens) (P36969 whole entry, looked up): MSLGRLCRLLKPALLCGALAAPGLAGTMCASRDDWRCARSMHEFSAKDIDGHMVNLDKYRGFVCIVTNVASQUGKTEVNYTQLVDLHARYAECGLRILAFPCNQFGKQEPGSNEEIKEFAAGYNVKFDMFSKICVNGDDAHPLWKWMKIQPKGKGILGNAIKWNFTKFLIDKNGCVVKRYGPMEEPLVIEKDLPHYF
Chain of Glutathione peroxidase 1 (Homo sapiens) (P07203 whole entry, looked up): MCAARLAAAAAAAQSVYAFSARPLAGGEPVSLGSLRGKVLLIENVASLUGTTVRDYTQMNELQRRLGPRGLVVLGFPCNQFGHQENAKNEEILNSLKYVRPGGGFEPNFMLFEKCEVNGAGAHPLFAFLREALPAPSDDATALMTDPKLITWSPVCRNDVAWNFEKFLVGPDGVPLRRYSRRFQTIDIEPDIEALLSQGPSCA

Take `CCc1cccc(CC)c1-n1c(C=C(C)C)c(C(=O)N2CCNCC2)cc(-c2nc(-c3ccc(C(F)(F)F)cc3)cs2)c1=O`: the Potency entry in experiment [1], in experiment [2], in experiment [3], in experiment [4] and in experiment [5] was “inactive” each time.

In the case of `COc1c(C)cnc(Cn2cc(C#CCC(C)(C)O)c3c(Cl)nc(N)nc32)c1C`, the Potency result in experiment [1], in experiment [2], in experiment [3], in experiment [4] and in experiment [5] was “inactive” each time.

For `Cc1nc(-c2cn3c(n2)-c2ccc(-c4cnn(C(C)(C)C(N)=O)c4)cc2OCC3)n(C(C)C)n1`, the Potency entry in experiment [1], in experiment [3], in experiment [4] and in experiment [5] was “inactive” in each case. Also, the Potency in experiment [2] was 14.3 µM (active) and 20.2 µM (active).

For the compound `CC(=O)O[C@@H]1C[C@@]23C[C@@]24CC[C@H](O[C@@H]2OC[C@H](O)[C@H](O)[C@H]2O)C(C)(C)[C@@H]4CC[C@H]3[C@]2(C)[C@@H](O)C34O[C@H](C[C@@H](C)[C@@H]3[C@@]12C)[C@@H](C(C)(C)O)O4`, the Potency entry in experiment [1], in experiment [2], in experiment [3], in experiment [4] and in experiment [5] was “inactive” throughout.

With `O=C1c2ccc(Nc3ccc(F)cc3F)cc2CCc2ccc(OCC(O)CO)cc21` (stereo not drawn), the Potency entry in experiment [1], in experiment [2], in experiment [3], in experiment [4] and in experiment [5] was “inactive” in each case.

As to `COC(=O)C1=CO[C@@H](O[C@@H]2O[C@H](CO)[C@@H](O)[C@H](O)[C@H]2O)[C@H]2[C@@H]1C=C[C@]21C=C([C@H](C)OC(=O)/C=C/c2ccc(O)cc2)C(=O)O1`, the Potency result in experiment [1], in experiment [2], in experiment [3], in experiment [4] and in experiment [5] was “inactive” each time.

`CCNC1(C(N)=O)CN(c2nc(C)nc3c(-c4ccc(Cl)cc4)c(-c4ccccc4Cl)nn23)C1`: the Potency result in experiment [1], in experiment [2], in experiment [3], in experiment [4] and in experiment [5] was “inactive” each time.

`CCc1cc2c(cc1CC)CC(NCC(O)c1ccc(O)c3[nH]c(=O)ccc13)C2` (stereo not drawn): the Potency entry in experiment [1], in experiment [2], in experiment [3], in experiment [4] and in experiment [5] was “inactive” throughout.

In the case of `CC1CCC/C=C/C(=O)c2c(O)cc(O)cc2CC(=O)O1` (stereo not drawn), the Potency result in experiment [1], in experiment [2], in experiment [3] and in experiment [5] was “inactive” in each case. The Potency in experiment [4] is 11.9 µM (active).

Take `COc1cc(C(N)=O)nc(-c2ccccn2)c1O`: the Potency entry in experiment [1], in experiment [2], in experiment [3] and in experiment [5] was “inactive” throughout. In addition, the Potency in experiment [4] was 23.8 µM (active).

Take `CCCc1cc(C)[nH]c(=O)c1CNC(=O)c1cc(-c2ccnc(N3CCN(C)CC3)c2)cc2c1cnn2C(C)C`: the Potency result in experiment [1], in experiment [2], in experiment [3], in experiment [4] and in experiment [5] was “inactive” in each case.

Turning to `CC(=O)O[C@H]1CC(C)(C)CC2[C@]13CO[C@@]21CCC2[C@@]4(C)CC[C@H](O[C@@H]5OC[C@H](O[C@@H]6O[C@H](CO)[C@@H](O)[C@H](O)[C@H]6O[C@@H]6OC[C@@H](O)[C@H](O)[C@H]6O)[C@H](O)[C@H]5O[C@@H]5O[C@H](CO)[C@@H](O)[C@H](O)[C@H]5O)[C@@](C)(CO)C4CC[C@@]2(C)[C@]1(C)C[C@H]3O` (stereo partly drawn), the Potency result in experiment [1] and in experiment [2] was “inactive” each time. Moreover, the outcome in experiment [3] is “inactive [at 11.6 µM]”. The activity change, negative = thiol reactive in experiment [4] was 28.4% [at 11.5 µM]. The activity, negative = inhibition in experiment [5] is 2.37% [at 11.6 µM].

With `Cc1cc(C(=O)Nc2cc(Oc3ccc4nc(NC(=O)C5CC5)cn4n3)ccc2C)n(C)n1`, the Potency entry in experiment [1], in experiment [3], in experiment [4] and in experiment [5] was “inactive” in each case. The Potency in experiment [2] was 25.5 µM (active).

Take `CC1(C)CC[C@]23CO[C@@]4(CCC5[C@@]6(C)CC[C@H](O[C@@H]7OC[C@H](O[C@@H]8O[C@H](CO)[C@@H](O)[C@H](O)[C@H]8O[C@@H]8OC[C@@H](O)[C@H](O)[C@H]8O)[C@H](O)[C@H]7O[C@@H]7O[C@H](CO)[C@@H](O)[C@H](O)[C@H]7O)[C@@](C)(CO)C6CC[C@@]5(C)[C@]4(C)C[C@H]2O)[C@@H]3C1` (stereo partly drawn): the Potency result in experiment [1] and in experiment [2] was “inactive” each time. In experiment [3], the outcome is “inactive [at 11.6 µM]”. Besides, the activity change, negative = thiol reactive in experiment [4] was 317% [at 11.5 µM]. Further, the activity, negative = inhibition in experiment [5] was 3.72% [at 11.6 µM].

Regarding `CCCCOC(=O)NS(=O)(=O)c1sc(CC(C)C)cc1-c1ccc(Cn2ccnc2)cc1`, the Potency entry in experiment [1], in experiment [2], in experiment [3], in experiment [4] and in experiment [5] was “inactive” each time.

Turning to `CN(C)C(=O)C(=O)c1cn(C)c2cc(Cl)c(C(=O)N3CCC(Cc4ccc(F)cc4)CC3)cc12`, the Potency result in experiment [1], in experiment [2], in experiment [3], in experiment [4] and in experiment [5] was “inactive” in each case.

Take `CCOC(=O)C1=Cc2ccc(C(F)(F)C(F)(F)F)cc2N=C(N)C1`: the Potency entry in experiment [1], in experiment [2], in experiment [3], in experiment [4], in experiment [5] and in experiment [6] was “inactive” each time.

Regarding `CC(O)(C(=O)C1CC1(CO)COC1OC(CO)C(O)C(O)C1O)C1C(O)CC2C3CC=C4CC(O)CC(O)C4(C)C3C(O)CC21C` (stereo not drawn), the Potency result in experiment [1], in experiment [2], in experiment [3], in experiment [4], in experiment [5] and in experiment [6] was “inactive” in each case.

Regarding `C=C1C(=O)O[C@@H]2[C@H]3C(C)=CC(=O)C3=C(C)[C@@H](OC(=O)/C(C)=C\C)[C@H](O)[C@@H]12`, the Potency entry in experiment [1], in experiment [2], in experiment [3], in experiment [4] and in experiment [6] was “inactive” each time. For the same compound, the Potency in experiment [5] was 9.31 µM (active).

Turning to `Cc1ccc(N2CCN(S(=O)(=O)N3CCCCC3)CC2)c(C)c1`, the Potency entry in experiment [1], in experiment [2], in experiment [3], in experiment [4], in experiment [5] and in experiment [6] was “inactive” throughout.

For the compound `CCC/C=C\C=C/CCc1cc(O)c([C@@H]2O[C@H](CO)[C@@H](O)[C@H](O)[C@H]2O)c(O)c1C(=O)OC`, the Potency entry in experiment [1], in experiment [2], in experiment [3], in experiment [4] and in experiment [5] was “inactive” throughout.

In the case of `COc1cc(-n2cnc3cc(-c4ccc(Cl)cc4)sc3c2=O)ccc1OCCN1CCCC1`, the Potency result in experiment [1], in experiment [2], in experiment [3], in experiment [4], in experiment [5] and in experiment [6] was “inactive” each time.

As to `C[C@H]1CC[C@@]2(OC1)O[C@H]1CC3[C@@H]4CC[C@@H]5C[C@@H](O[C@@H]6O[C@H](CO)[C@@H](O[C@@H]7O[C@H](CO[C@@H]8OC[C@@H](O)[C@H](O)[C@H]8O)[C@@H](O[C@@H]8O[C@H](CO)[C@H](O)[C@H](O)[C@H]8O)[C@H](O)[C@H]7O)[C@H](O)[C@H]6O)CC[C@]5(C)C4CC[C@]3(C)[C@H]1[C@@H]2C` (stereo partly drawn), the Potency entry in experiment [1] and in experiment [2] was “inactive” in each case. For the same compound, in experiment [3], the activity change, negative = inhibition is 2.09% [at 11.6 µM]. The activity change, negative = thiol reactive in experiment [4] was 133% [at 11.5 µM]. For the same compound, the activity, negative = inhibition in experiment [5] was 2.05% [at 11.6 µM]. Besides, the redox activity (% of DA3003) in experiment [6] was 17.1% [at 11.5 µM].

`Fc1ccc(-c2nc(C3CCNCC3)sc2-c2ccnc(NC3CC3)n2)cc1`: the Potency result in experiment [1], in experiment [2], in experiment [3], in experiment [4], in experiment [5] and in experiment [6] was “inactive” in each case.

`COc1cc(CN(CCN)C(=O)c2cccs2)ccc1OCc1ccccc1`: the Potency result in experiment [1], in experiment [2], in experiment [3], in experiment [4] and in experiment [5] was “inactive” in each case.

For `C[C@@H](O[C@H]1OCCN(Cc2nn(P(=O)(O)O)c(=O)[nH]2)[C@H]1c1ccc(F)cc1)c1cc(C(F)(F)F)cc(C(F)(F)F)c1`, the Potency result in experiment [1], in experiment [2], in experiment [3], in experiment [4], in experiment [5] and in experiment [6] was “inactive” in each case.

For the origin of these results see PubChem BioAssay (NCATS).
